Source: PubChem BioAssay (National Center for Advancing Translational Sciences (NCATS))
The entries come from a sample that favours hits as a whole.
AMA1-RON2 inh – qHTS for Inhibitors of AMA1-RON; Towards Development of Antimalarial Drug Lead: Primary Screen; AlphaScreen AMA1-biotinylated RON2 peptide binding; hit rate 0.2% among 360,000; Potency, µM (doses to about 58.2 µM), usual class: inhibitors; Plasmodium falciparum AMA1 (3D7) - RON2 peptide interaction; AID 720542, 2013; active means well fitted inhibition curve with a large enough effect; inconclusive means small, poorly fitted or top-dose-only effect; inactive means no such curve, though single readings can be large or run the other way; further: nearly all actives have a fitted effect of over 45% in size
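AMA1 (3D7) with his tag at 25 nM final met compounds first, then biotinylated RON2 peptide at 25 nM; detection used donor plus acceptor beads, 10 µg/mL apiece, read by AlphaScreen after 30 min at room temperature.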
Shiga inhibitor – A qHTS for Small Molecule Inhibitors of Shiga Toxin; inhibition, % at 38.7 µM; Vero cells, Shiga toxin protein synthesis inhibition reporter; hit rate 9.2% among 290,000; in the data active means inhibition mostly above about 28%, no sharp cut-off; inactive means mostly below about 43%
Cycloheximide cs – Cycloheximide Counterscreen for Small Molecule Inhibitors of Shiga Toxin | cell reporter, cycloheximide protein synthesis inhibition counterscreen | max response, % | hit rate 12% among 300,000; in the data active means max response mostly above about 13%, no sharp cut-off; inactive means mostly below about 14%; further: read at 38.3 µM for the half of the compounds with a filed dose
LASV entry inh – qHTS for Inhibitors of binding or entry into cells for Lassa Virus; AID 540256, 2011; hit rate 1.2% among 300,000; Lassa virus pseudotype entry inhibition, cell reporter; Potency, µM (titrated, usually from 37.9 µM), most hits filed as inhibitors; calls by dose curve; tested in HEK293 cells; further: nearly all actives have a fitted effect of over 50% in size
MARV entry inh – qHTS for inhibitors of binding or entry into cells for Marburg Virus; AID 540276, 2011; Marburg virus pseudotyped entry inhibition, cell reporter; hit rate 1.8% among 300,000; Potency, µM (highest dose often 37.8 µM), usual class: inhibitors; calls by dose curve; tested in HEK293 cells
Hits are given with their value; . = inactive; ? = inconclusive; / = no result shown.

SMILES	AMA1-RON2 inh	Shiga inhibitor	Cycloheximide cs	LASV entry inh	MARV entry inh
CCCc1cc(C(=O)Nc2cccc(Cl)c2)no1	.	81.9	22.8	/	/
COCCn1c(C)cc(C(=O)CSc2nnnn2C2CCCC2)c1C	?	/	/	1.3µM	?
O=C(NCc1ccco1)Nc1ccc2nsnc2c1	.	.	30	?	?
CCOc1cccc2cc(-c3cn4c(n3)sc3ccccc34)c(=O)oc12	/	/	/	.	/
CCCCNC(=O)NNC(=O)c1cc(C)on1	.	.	.	.	.
O=C(N=C1SC2CS(=O)(=O)CC2N1c1cc(Cl)ccc1Cl)C1CCCO1 (stereo not given)	.	.	.	/	/
CC(C)OCCCn1c(-c2ccco2)nc2nc3ccccc3nc21	.	.	13.2	.	.
O=C(NCCC(=O)N1CCc2ccccc21)c1ccco1	.	76	30	?	.
CC(=O)C1CCC2C3CCC4=CC(=O)CCC4(C)C3CCC12C (stereo not given)	/	.	.	/	/
CC(=O)NC(=S)Nc1ccc(NC(=S)NC(=O)c2cccs2)cc1	.	.	.	/	/
CCCCN1C(=O)c2ccc(C(=O)NCc3ccco3)cc2C1=O	.	.	.	/	/
c1ccc(-c2noc(-c3cccc4ccccc34)n2)cc1	.	50.1	54.4	?	.
COc1cccc(N/C=C/C(=O)c2ccc(Br)cc2)c1	.	/	/	?	?
Cc1ccc(C)c(NC(=O)c2ccc3ccccc3n2)c1	.	.	30.5	?	.
Cc1c(NC(=O)c2ccccc2NC(=O)c2ccccc2)cccc1C(=O)O	.	.	.	.	.
COc1ccc(CCNC(=O)Cn2nnc(C(=O)Nc3ccc(Br)cc3)c2N)cc1OC	.	.	31	.	.
Cc1ccc(/C(N)=N/OC(=O)Cc2cccc3ccccc23)cc1	?	.	.	?	?
CN(C(=O)c1ccc2c(=O)n3c(nc2c1)CCCCC3)c1ccccc1Cl	.	.	19	.	.
NC(=S)N/N=C\c1ccc(-c2cccc(Cl)c2Cl)o1	.	.	.	.	?
Cc1ccc(-n2ncc(C(=O)N3CCN(C4CCCCC4)CC3)c2C2CCN(C(=O)OC(C)(C)C)CC2)cc1C	/	/	/	2µM	/
Cc1ccc(Nc2nc(C(=O)N3CCC(C(=O)NCc4ccccc4)CC3)cs2)cc1	.	35	19	/	.
O=C(CCCSc1nc2ccccc2s1)NC1=NCCS1	.	.	17.8	.	?
COc1ccc2c(c1)c1c(c(=O)n(-c3cc(Cl)ccc3C)c(=O)n1Cc1ccc(F)cc1)n2C	/	/	/	.	/
CCOC(=O)c1ccccc1OCc1cc(/C=N/n2cnnc2)ccc1OC	.	.	.	.	0.103µM
Cc1c(N(C)S(=O)(=O)c2cc(C(=O)N3CCCC3)ccc2Cl)c(=O)n(-c2ccccc2)n1C	.	.	.	.	.
SMILES	AMA1-RON2 inh	Shiga inhibitor	Cycloheximide cs	LASV entry inh	MARV entry inh
Cc1cc(C(=O)CSc2nnnn2C)c(C)n1-c1cccc(F)c1	.	122	40	?	?
CCOc1ccc2nc(N3CCCC(C(=O)NC4CCCC4)C3)sc2c1 (stereo not given)	.	20.3	32.8	/	/
O=c1c2c(nc3cc(-c4ccccc4)[nH]n13)CCS2	.	75.1	43.4	.	?
CCCNC(=O)c1ccc(COc2ccc(C)cc2)o1	.	.	.	/	/
FC(F)(F)c1cnc(COc2cc(Cl)cc(Cl)c2)c(Cl)c1	.	.	.	.	.
Cc1ccc(OC(=O)c2cc(-c3ccc4c(c3)OCCO4)on2)c(C)c1	/	/	/	.	.
Cc1nn(C)c(Sc2ccccc2N)c1[N+](=O)[O-]	.	.	29	/	/
COC[C@@H]1CCCN1[C@@H]1C[S+](=O)([O-])N[C@@H]1COCc1ccccc1	/	/	/	.	/
Brc1ccc(OCc2nc(-c3ccccn3)n[nH]2)cc1	.	.	29	.	.
Cc1ccc(NC(=O)Cn2cccc2)c(C)c1	.	.	.	.	.
Cc1ncc(CO)c(/C=N/N=C/c2ccccc2O)c1O	.	.	16.0	?	.
CCCCNC(=S)NC(=O)c1ccc(Cl)cc1Cl	.	.	31.8	.	.
COc1ccc(/C=N/NC(=S)Nc2cccc(C(=O)O)c2)cc1	.	156	41	?	?
COc1cccc(NC(=O)c2cnsn2)c1	.	140	44	?	.
CCOc1ccc(NC(=O)c2cccnc2C(=O)O)cc1	.	.	.	.	.
